The source made the active and inactive calls.
Legend:
Albumin (Bos taurus) = Albumin (Bos taurus) (UniProt P02769); assay: compounds binding labelled BSA control protein – biochemical, small-molecule microarray, Alexa647 label, 635/667 nm fluorescence, artefact control for SMM control protein annotation, profiling panel (AID 1118); settings: BSA-A647 binding, fluorescence 635 nm, higher = more signal;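 note: score merges 667 nm emission intensity and signal-to-noise per printed compound spot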
[1] = probe aXIP binding to arrayed compounds – biochemical, NeuroSMM set, 635/667 nm fluorescence, primary screen (AID 1119); settings: small-molecule microarray, higher = more signal, called active from +8 up or from −8 down;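 note: probe is the protein aXip251-270 applied at 1 µg/mL to compound-printed slides; binding of probe to printed compounds measured as 667 nm fluorescence plus signal to noise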
[2] = probe aNOTCH3 binding on compound microarray – biochemical, small-molecule microarray, 635/667 nm fluorescence, primary screen (AID 1120); settings: higher = more signal;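 note: probe is a biotin-tagged antibody raised against NOTCH3 rather than NOTCH3 protein; score merges spot fluorescence near 667 nm with spot signal to noise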
[3] = probe aNOTCH2 binding on compound microarray – biochemical, small-molecule microarray, 635/667 nm fluorescence, primary screen (AID 1121); settings: higher = more signal;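 note: score merges feature fluorescence read at 667 nm with its signal to noise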
[4] = target: Carbonic anhydrase 2 (Homo sapiens) (UniProt P00918); assay: compounds binding carbonic anhydrase 2 – biochemical, small-molecule microarray, Alexa647-labelled CAII, profiling panel (AID 1122); settings: CAII-A647 binding fluorescence, higher = more signal
[5] = COS7 lysate on small-molecule microarray, probe aHis, 635 nm (AID 1123); settings: COS7 cell lysate, fluorescence, higher = more signal;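 note: z-score combines 667nm fluorescence intensity with signal-to-noise per printed compound spot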
[6] = probe aLAP1 signal on lysate-treated microarray – cell lysate, small-molecule microarray, COS7 lysate, primary screen (AID 1124); settings: probe aLAP1, fluorescence, higher = more signal;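 note: lysate comes from COS7 cells expressing LAP1 and is applied at 0.3 µg/mL; score merges spot fluorescence near 667 nm with signal-to-noise over triplicate slides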
Sam68 (KHDRBS1) = assay: compounds binding KHDRBS1 protein – biochemical, small-molecule microarray, 635 nm fluorescence, primary screen (AID 1125); settings: higher = more signal;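 note: score merges 667 nm channel intensity with signal to noise over triplicate slides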
[7] = system: Chordin-like protein 2 (CHRDL2); assay: compounds binding chordin-like 2 – biochemical, small-molecule microarray, 635 nm fluorescence, primary screen (AID 1126); settings: fluorescence 635 nm, higher = more signal;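 note: printed compound slides probed with Chrdl2 protein at 4 µg/mL for 1 h at 4 C; score merges 667 nm emission intensity with signal to noise over three replicate slides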
[8] = target: Concanavalin-A (Canavalia ensiformis) (UniProt P02866); assay: compounds binding concanavalin A lectin – biochemical, small-molecule microarray, Alexa647 label, 635 nm, artefact control for SMM control protein annotation, primary screen (AID 1127); settings: ConA-A647 binding fluorescence, higher = more signal;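 note: z combines 667 nm emission intensity with signal-to-noise across three replicate slides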
Chain of Concanavalin-A (Canavalia ensiformis) (P02866 whole entry, looked up): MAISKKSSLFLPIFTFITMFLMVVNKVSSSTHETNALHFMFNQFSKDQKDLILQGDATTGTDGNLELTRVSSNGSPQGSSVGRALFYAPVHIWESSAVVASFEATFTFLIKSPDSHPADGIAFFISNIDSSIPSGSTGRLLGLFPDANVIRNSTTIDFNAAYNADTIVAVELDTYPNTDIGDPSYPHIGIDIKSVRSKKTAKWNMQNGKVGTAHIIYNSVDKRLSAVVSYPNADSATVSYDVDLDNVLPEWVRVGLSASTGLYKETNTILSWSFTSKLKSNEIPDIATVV

Chain of Albumin (Bos taurus) (P02769 whole entry, looked up): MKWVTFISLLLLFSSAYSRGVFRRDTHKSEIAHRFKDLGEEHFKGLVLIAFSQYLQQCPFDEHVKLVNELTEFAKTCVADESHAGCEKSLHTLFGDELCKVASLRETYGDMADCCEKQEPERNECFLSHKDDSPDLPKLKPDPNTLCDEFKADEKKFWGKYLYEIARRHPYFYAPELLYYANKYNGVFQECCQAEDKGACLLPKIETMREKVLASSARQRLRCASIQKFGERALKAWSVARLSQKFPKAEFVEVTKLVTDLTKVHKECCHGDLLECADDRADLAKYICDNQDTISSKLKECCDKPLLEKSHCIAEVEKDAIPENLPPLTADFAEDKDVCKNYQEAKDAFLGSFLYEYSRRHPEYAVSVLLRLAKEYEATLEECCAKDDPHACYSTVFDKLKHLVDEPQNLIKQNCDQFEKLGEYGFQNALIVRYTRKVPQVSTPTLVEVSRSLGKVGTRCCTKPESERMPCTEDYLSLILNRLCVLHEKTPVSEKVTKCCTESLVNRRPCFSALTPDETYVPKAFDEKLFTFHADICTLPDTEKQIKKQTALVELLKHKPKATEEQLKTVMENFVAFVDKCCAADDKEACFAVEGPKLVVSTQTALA

| SMILES | composite z-score (Albumin (Bos taurus)) | composite Z-score [1] | composite z-score [2] | composite z-score [3] | composite z-score [4] | composite z-score [5] | composite z-score [6] | composite z-score (Sam68 (KHDRBS1)) | composite z-score [7] | composite z-score [8] |
| --- | --- | --- | --- | --- | --- | --- | --- | --- | --- | --- |
| CC(C)C[C@@H]1NC(=O)[C@@H]2C[C@H](C(=O)NCCCCCC[N+](C)(C)C)[C@H](c3ccc(O)cc3)N2C1=O | -0.0787 | 0.729 (inactive) | 0.0562 | -0.189 | 0.678 | 1.58 | 0.301 | 1.25 | 1.33 | 0.989 |
| COc1ccc([Si](C)(C)[C@@H]2[C@@H](CC(=O)N(CCO)Cc3ccccc3)O[C@]3(C(=O)N(C)c4ccccc43)[C@H]2C)cc1 | 0.751 | 0.26 (inactive) | 0.0964 | 0.0022 | 0.516 | 0.855 | 0.0123 | 1.31 | 1.43 | 1.12 |
| C=CCNC(=O)[C@@H]1[C@H]2C(=O)O[C@H](c3ccccc3)[C@H](c3ccccc3)N2[C@H](c2ccc(O)cc2)[C@@]12C(=O)N(C(=O)OCCOC)c1ccccc12 | 0.752 | -0.155 (inactive) | -0.0716 | -0.143 | 0.519 | 2.23 | 0.334 | 1.28 | -0.49 | -0.18 |
| COCCOC(=O)N1C(=O)[C@@]2(c3cc(C#CCC(C(=O)OC)C(=O)OC)ccc31)[C@H](C(=O)N1CCN(c3ncccn3)CC1)[C@H]1C(=O)O[C@H](c3ccccc3)[C@H](c3ccccc3)N1[C@@H]2c1ccc(OCCO)cc1 | 0.727 | 1.44 (inactive) | 0.0097 | -0.14 | 0.323 | 1.35 | 0.522 | 1.3 | 0.17 | 1.09 |
| COC(=O)C1=CC(CCCO)=CC(C2CC2)N(Cc2sc3ccccc3c2Cl)C=C1C(=O)OC (stereo not given) | 0.932 | 0.408 (inactive) | 0.224 | -0.0209 | 0.817 | 1.55 | 1.01 | 1.3 | -0.236 | 0.949 |
| CC=CC(O)C1C=CC2C(=O)N(c3ccccc3)C(=O)C2N1Nc1ccc(C(C)C)cc1 (stereo not given) | 0.98 | 0.609 (inactive) | 0.271 | 0.0751 | 0.641 | 3.26 | 0.3 | 1.3 | 0.0045 | 1.11 |
| COC(=O)[C@@]1(Cc2ccccc2)N=C(c2ccc(OCCCO)cc2)O[C@H]1c1ccccc1N=[N+]=[N-] | -0.541 | 2.98 (inactive) | 0.104 | 0.114 | 0.111 | 1.37 | 0.863 | 1.06 | 0.968 | 0.649 |
| O=c1cccc(C=Cc2ccccc2)o1 | -0.828 | 0.0786 (inactive) | -0.178 | -0.126 | -0.228 | -0.386 | 0.224 | -0.0848 | -1.58 | -0.514 |
| CCCNC(=O)[C@@]1(c2ccc([N+](=O)[O-])cc2)CC(=O)N(CC23CC4CC(CC(C4)C2)C3)[C@@H]1c1ccc(CO)cc1 | -0.161 | -0.639 (inactive) | -0.255 | -0.168 | 0.716 | 1.08 | 1.88 | 0.591 | -0.0438 | 0.531 |
| CC(C)C[C@@H]1NC(=O)[C@H]2C[C@@H](C(=O)NCCCCCNC(=O)CS)[C@@H](c3cccc(OCCO)c3)N2C1=O | 0.258 | -0.014 (inactive) | 0.191 | -0.0358 | 0.561 | 1.32 | 0.438 | 1.3 | 1.39 | 1 |
| CC(C)(C)OC(=O)CC[C@@]1(C(=O)O)N=C(c2ccc(OCCCO)cc2)O[C@@H]1c1ccccc1N=[N+]=[N-] | 0.933 | 0.0589 (inactive) | 0.39 | 0.0309 | 0.72 | 1.27 | 0.298 | 1.12 | -0.734 | 0.648 |
| C[N+](C)(C)CCCCCCNC(=O)[C@H]1C[C@H]2C(=O)N3CCC[C@H]3C(=O)N2[C@H]1c1ccc(O)cc1 | -0.608 | 0.287 (inactive) | 0.0039 | -0.107 | 0.5 | 1.73 | -0.379 | 0.485 | 0.472 | 0.709 |
| CCOC(=O)C1=CCC(C(C)(C)C)N(S(=O)(=O)c2ccc(C)cc2)C1 (stereo not given) | 0.815 | -0.427 (inactive) | 0.34 | -0.0196 | 0.623 | 2.45 | 0.368 | 1.32 | 0.825 | 1.1 |
| CC(C)N1C(=O)c2ccccc2[C@@H](C(=O)NCCCN(C)C)[C@@H]1c1ccc(CO)cc1 | 0.955 | -0.109 (inactive) | -0.15 | 0.0364 | 0.901 | 0.82 | 0.0206 | 0.297 | -1.91 | 0.289 |
| CCOC(=O)C[C@H]1[C@H](OC(=O)c2ccc(-c3ccccc3)cc2)[C@@H](NC(=O)c2ccc3ccccc3c2)c2cc(OCCCO)ccc2N1C(=O)Cc1ccc(OC)cc1 | 0.605 | -0.608 (inactive) | -0.063 | -0.11 | -0.0752 | 0.484 | 0.188 | 0.41 | -0.887 | -0.101 |
| COc1ccc(C(O)C2C=CC3C(=O)N(C)C(=O)C3N2Nc2ccccc2)cc1OCc1ccccc1 (stereo not given) | 0.878 | 0.0582 (inactive) | -0.0714 | -0.0128 | 0.754 | 1.67 | -0.142 | 1.28 | -0.0441 | 0.949 |
| COc1ccc([Si](C)(C)[C@@H]2[C@@H](CC(=O)N3CCC[C@H]3CO)O[C@]3(C(=O)N(C)c4c(Br)cc(C)cc43)[C@H]2C)cc1 | 0.588 | 0.306 (inactive) | 0.0674 | -0.175 | 0.292 | 1.15 | 0.461 | 1.3 | 0.872 | 1.07 |
| CCCC[C@H]1OB(O)C[C@H]2C1=C(C)C[C@H]1C(=O)N(Cc3ccccc3)C(=O)[C@H]12 | 0.067 | 0.252 (inactive) | -0.0613 | -0.126 | 0.38 | 0.257 | -0.361 | 0.663 | 0.472 | 0.546 |
| COc1ccc(CCNC(=O)[C@@H]2c3ccccc3C(=O)N(Cc3ccc(OC(F)(F)F)cc3)[C@H]2c2ccc(CO)cc2)cc1 | 0.59 | -0.313 (inactive) | -0.0077 | -0.0029 | 0.497 | 1.53 | 0.983 | 1.07 | 0.0372 | 0.485 |
| O=C1O[C@@H](c2ccccc2)[C@@H](c2ccccc2)N2[C@@H](c3ccccc3OCCO)[C@]3(C(=O)Nc4ccc(C#CC5(O)CCCCCC5)cc43)[C@@H](C(=O)Nc3nc4ccccc4s3)[C@H]12 | 0.663 | -0.0544 (inactive) | 0.283 | -0.0904 | 0.453 | 1 | 0.246 | 1.02 | 0.784 | 0.723 |
| C=CC(COC(C)=O)NS(=O)(=O)c1ccc(Br)cc1 (stereo not given) | -0.68 | 0.0518 (inactive) | -0.0337 | -0.133 | -0.0235 | -0.01 | 0.0423 | 0.591 | 0.912 | 0.682 |

Source: PubChem BioAssay
